Data: PubChem BioAssay (EPA / NIEHS)
Results filed as inconclusive are left out. The source made the active and inactive calls. The calls were made as follows: active = hit-call score of the fitted dose curve at least 0.9, where 1 is the maximum; inconclusive = response in the unintended direction; inactive = score below 0.9.

Columns and labels:
[1] = biological target: rat Serotonin, 5-Hydroxytryptamine Receptor (5HT), Non-Selective Binding, Htr1a (gene 24473) (UniProt P19327); assay: NVS_GPCR_r5HT_NonSelective: NovaScreen (NVS) G Protein-Coupled Receptor Assay for rat Serotonin, 5-Hydroxytryptamine Receptor (5HT), Non-Selective Binding (AID 2283295)
Procedure: (§1) NVS_GPCR_r5HT_NonSelective is a biochemical, single-readout assay that uses extracted gene-proteins from Rat cortical membranes in a tissue-based cell-free assay. Measurements were taken 1 hour after chemical dosing in a 48-well plate.NVS_GPCR_r5HT_NonSelective is one of one assay component(s) measured or calculated from the NVS_GPCR_r5HT_NonSelective assay. It is designed to make measurements of radioligand binding, a form of binding reporter, as detected with scintillation counting signals by Filter-based radiodetection technology.Data from the assay component NVS_GPCR_r5HT_NonSelective was analyzed into 1 assay endpoint. This assay endpoint, NVS_GPCR_r5HT_NonSelective, was analyzed in the positive analysis fitting direction relative to DMSO as the negative control and baseline of activity. Using a type of binding reporter, loss-of-signal activity can be used to understand changes in the binding as they relate to the gene Htr1a. Furthermore, this assay endpoint can be referred to as a primary readout, because the performed assay has only produced 1 assay endpoint. To generalize the intended target to other relatable targets, this assay endpoint is annotated to the gpcr intended target family, where the subfamily is rhodopsin-like receptor.
Binding assays used specific radioligands (tritiated, iodinated) with non-radioactive competitive displacement ligands in agonist or antagonist protocols (as indicated) and various reference compounds and inhibitors to titrate specific binding to receptors and transporters. Most enzyme assays (CYPs, kinases, phosphatases, proteases, HDACs) used recombinant protein and specific substrates (fluorescence mostly, some colorimetric and radioactive) and inhibitors, followed by a biochemical separation of substrate and product. All assays for the biochemical HTS were initially run in duplicate at a single concentration (10 uM for CYP450 assays and 25 uM for all others). […] Each assay was run with positive and negative controls, and concurrent controls on every plate. The follow-up (secondary) screen tested active chemical-pairs in concentration series, as well as a few additional assays not tested in the primary screen, some selected negative inactives, and several cases re-run in the concentration series for confirmatory purposes.

[2] = biological target: guinea pig Serotonin, 5-Hydroxytryptamine Receptor 4 (5HT4), HTR4 (gene 100135548) (UniProt O70528); assay: NVS_GPCR_g5HT4: NovaScreen (NVS) G Protein-Coupled Receptor Assay for guinea pig Serotonin, 5-Hydroxytryptamine Receptor 4 (5HT4) (AID 2283294)
Outline: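 Guinea pig striatal membranes; radioligand competitive displacement, filtration and scintillation counting after 1 h. Primary screen in duplicate at 25 uM; actives then tested in concentration series; loss of binding signal fitted relative to DMSO.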

[3] = biological target: rat Adrenergic, Alpha 1, Non-selective Receptor (Adra1), Adra1a (gene 29412) (UniProt P43140); assay: NVS_GPCR_rAdra1_NonSelective: NovaScreen (NVS) G Protein-Coupled Receptor Assay for rat Adrenergic, Alpha 1, Non-selective Receptor (Adra1) (AID 2283289)
Procedure: as §1, with “NVS_GPCR_rAdra1_NonSelective” for “NVS_GPCR_r5HT_NonSelective”, “forebrain” for “cortical”, “plate.NVS_GPCR_rAdra1_NonSelective” for “plate.NVS_GPCR_r5HT_NonSelective”, “NVS_GPCR_rAdra1_NonSelective,” for “NVS_GPCR_r5HT_NonSelective,”, “Adra1a.” for “Htr1a.”
Binding assays used specific radioligands (tritiated, iodinated) with non-radioactive competitive displacement ligands in agonist or antagonist protocols (as indicated) and various reference compounds and inhibitors to titrate specific binding to receptors and transporters. Most enzyme assays (CYPs, kinases, phosphatases, proteases, HDACs) used recombinant protein and specific substrates (fluorescence mostly, some colorimetric and radioactive) and inhibitors, followed by a biochemical separation of substrate and product. All assays for the biochemical HTS were initially run in duplicate at a single concentration (10 uM for CYP450 assays and 25 uM for all others). Assay-chemical combinations meeting a pre-defined threshold (e.g., 30% inhibition and other criteria defined below) were then run in singleton concentration-response format with maximum concentration of 20 uM for CYPs and 50 uM for all others. Each assay was run with positive and negative controls, and concurrent controls on every plate. The follow-up (secondary) screen tested active chemical-pairs in concentration series, as well as a few additional assays not tested in the primary screen, some selected negative inactives, and several cases re-run in the concentration series for confirmatory purposes.

[4] = tested on: 5-hydroxytryptamine receptor 2C (pig); assay: NVS_GPCR_p5HT2C: NovaScreen (NVS) G Protein-Coupled Receptor Assay for pig Serotonin, 5-Hydroxytryptamine Receptor 2C (5HT2C) (AID 2283288)
Outline: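 Pig choroid plexus membranes; radioligand competitive binding, filter-based scintillation counting, read 1 h after dosing. Primary screen in duplicate at 25 uM; actives then run as concentration series; loss of signal versus DMSO baseline.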

[5] = biological target: human Opioid Receptor Mu (Opiate Mu), OPRM1 (gene 4988) (UniProt P35372); assay: NVS_GPCR_hOpiate_mu: NovaScreen (NVS) G Protein-Coupled Receptor Assay for human Opioid Receptor Mu (Opiate Mu) (AID 2283290);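 also: hits lower bound tracer signal versus DMSO meaning displacement of the ligand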
Outline: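 Radioligand displacement binding on membranes from CHO cells expressing the receptor, 2.5 h after dosing, filter-based scintillation counting; loss of signal vs DMSO baseline. Screened in duplicate at 25 uM, actives then run in concentration series.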

[6] = biological target: guinea pig Bradykinin Receptor B2 (BK2), BDKRB2 (gene 100135486) (UniProt O70526); assay: NVS_GPCR_gBK2: NovaScreen (NVS) G Protein-Coupled Receptor Assay for guinea pig Bradykinin Receptor B2 (BK2) (AID 2283292)
Outline: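 Radioligand displacement on guinea pig ileum membranes for 1 h, read by filter-based scintillation counting; loss of signal relative to DMSO. Compounds were screened in duplicate at 25 uM, and those passing the threshold were retested in concentration-response up to 50 uM.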

[7] = biological target: mouse Cholecystokinin, CCK2 Receptor (CCKB), Cckbr (gene 12426) (UniProt P56481); assay: NVS_GPCR_mCKKBCentral: NovaScreen (NVS) G Protein-Coupled Receptor Assay for mouse Cholecystokinin, CCK2 Receptor (CCKB) (AID 2283293)
Outline: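 Radioligand displacement binding on mouse forebrain membranes, 2 h exposure, filter-based scintillation counting. Primary screen in duplicate at 25 uM; actives (e.g. ≥30% inhibition) retested in concentration-response up to 50 uM; loss of binding signal relative to DMSO.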

[8] = tested on: rat Adrenergic, Alpha 1B Receptor (Adra1B), gene 24173; assay: NVS_GPCR_rAdra1B: NovaScreen (NVS) G Protein-Coupled Receptor Assay for rat Adrenergic, Alpha 1B Receptor (Adra1B) (AID 2283297)
Outline: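 Rat liver membranes, radioligand displacement with filter-based scintillation detection, 1 h incubation. Primary screen in duplicate at 25 uM; actives retested in concentration series; activity relative to DMSO.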

[9] = biological target: rat Adrenergic, Alpha 1A Receptor (Adra1A), Adra1a (gene 29412) (UniProt P43140); assay: NVS_GPCR_rAdra1A: NovaScreen (NVS) G Protein-Coupled Receptor Assay for rat Adrenergic, Alpha 1A Receptor (Adra1A) (AID 2283296)
Outline: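 Rat cortical membranes pretreated with chlorethyl clonidine; competitive radioligand displacement, 1 h. Filter-based scintillation counting. Primary screen in duplicate at 25 uM, actives followed in concentration series.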

[10] = biological target: rat Adrenergic Receptor, Beta (Adrb), Non-selective Binding, Adrb1 (gene 24925) (UniProt P18090); assay: NVS_GPCR_rAdrb_NonSelective: NovaScreen (NVS) G Protein-Coupled Receptor Assay for rat Adrenergic Receptor, Beta (Adrb), Non-selective Binding (AID 2283298)
Outline: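 Non-selective beta-adrenergic radioligand binding in rat cortical membranes, 1 h incubation, filter-based scintillation read-out. Primary screen 25 uM in duplicate; hits retested in concentration-response up to 50 uM, DMSO baseline.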

guinea pig Bradykinin Receptor B2 (BK2), BDKRB2 (gene 100135486), sequence (O70526 whole entry, looked up): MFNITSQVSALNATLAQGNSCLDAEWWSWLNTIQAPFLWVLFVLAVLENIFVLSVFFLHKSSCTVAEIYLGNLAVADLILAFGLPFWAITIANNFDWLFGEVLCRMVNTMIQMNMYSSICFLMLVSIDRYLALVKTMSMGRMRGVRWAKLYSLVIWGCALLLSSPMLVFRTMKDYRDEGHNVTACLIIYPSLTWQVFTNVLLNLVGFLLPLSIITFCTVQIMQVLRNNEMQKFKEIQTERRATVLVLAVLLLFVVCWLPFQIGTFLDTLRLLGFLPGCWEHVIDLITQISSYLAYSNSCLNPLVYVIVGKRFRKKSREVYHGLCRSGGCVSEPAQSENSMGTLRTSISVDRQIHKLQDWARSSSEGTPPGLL
human Opioid Receptor Mu (Opiate Mu), OPRM1 (gene 4988), sequence (P35372 whole entry, looked up): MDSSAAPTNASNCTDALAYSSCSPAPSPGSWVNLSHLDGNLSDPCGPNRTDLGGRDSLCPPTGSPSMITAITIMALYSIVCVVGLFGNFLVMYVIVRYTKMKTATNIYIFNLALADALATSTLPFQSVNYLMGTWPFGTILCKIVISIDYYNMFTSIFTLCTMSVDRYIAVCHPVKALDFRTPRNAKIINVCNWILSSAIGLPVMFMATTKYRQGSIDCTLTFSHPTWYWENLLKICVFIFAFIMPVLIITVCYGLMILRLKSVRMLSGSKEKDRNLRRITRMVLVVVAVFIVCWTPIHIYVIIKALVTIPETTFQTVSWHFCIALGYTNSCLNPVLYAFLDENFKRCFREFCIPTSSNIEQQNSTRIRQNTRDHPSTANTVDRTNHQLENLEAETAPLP
rat Adrenergic, Alpha 1A Receptor (Adra1A), Adra1a (gene 29412), sequence (P43140 whole entry, looked up): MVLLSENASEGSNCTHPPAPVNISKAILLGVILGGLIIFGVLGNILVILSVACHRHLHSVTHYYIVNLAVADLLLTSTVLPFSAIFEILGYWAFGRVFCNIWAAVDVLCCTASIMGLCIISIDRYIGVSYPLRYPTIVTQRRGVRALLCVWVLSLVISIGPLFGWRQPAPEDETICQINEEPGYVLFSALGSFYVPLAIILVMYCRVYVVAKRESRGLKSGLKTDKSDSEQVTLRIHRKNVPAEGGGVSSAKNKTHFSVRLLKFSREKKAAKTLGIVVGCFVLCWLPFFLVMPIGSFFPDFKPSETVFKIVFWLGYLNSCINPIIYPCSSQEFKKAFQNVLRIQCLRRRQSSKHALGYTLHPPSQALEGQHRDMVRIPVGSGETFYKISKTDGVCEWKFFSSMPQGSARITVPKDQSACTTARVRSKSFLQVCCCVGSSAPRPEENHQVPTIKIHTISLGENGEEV
rat Adrenergic, Alpha 1, Non-selective Receptor (Adra1), Adra1a (gene 29412), sequence (P43140 whole entry, looked up): as above
rat Serotonin, 5-Hydroxytryptamine Receptor (5HT), Non-Selective Binding, Htr1a (gene 24473), sequence (P19327 whole entry, looked up): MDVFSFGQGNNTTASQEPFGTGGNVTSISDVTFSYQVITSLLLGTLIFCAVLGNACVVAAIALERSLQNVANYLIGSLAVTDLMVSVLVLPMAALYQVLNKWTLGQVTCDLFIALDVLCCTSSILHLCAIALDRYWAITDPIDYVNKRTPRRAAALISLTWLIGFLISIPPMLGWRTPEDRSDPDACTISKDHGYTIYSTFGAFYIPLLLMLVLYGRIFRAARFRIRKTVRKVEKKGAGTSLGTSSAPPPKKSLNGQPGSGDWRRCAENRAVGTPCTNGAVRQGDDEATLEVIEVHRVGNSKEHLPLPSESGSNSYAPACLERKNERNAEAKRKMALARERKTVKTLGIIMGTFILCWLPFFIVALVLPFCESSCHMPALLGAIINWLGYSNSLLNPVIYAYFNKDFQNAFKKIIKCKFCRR
rat Adrenergic Receptor, Beta (Adrb), Non-selective Binding, Adrb1 (gene 24925), sequence (P18090 whole entry, looked up): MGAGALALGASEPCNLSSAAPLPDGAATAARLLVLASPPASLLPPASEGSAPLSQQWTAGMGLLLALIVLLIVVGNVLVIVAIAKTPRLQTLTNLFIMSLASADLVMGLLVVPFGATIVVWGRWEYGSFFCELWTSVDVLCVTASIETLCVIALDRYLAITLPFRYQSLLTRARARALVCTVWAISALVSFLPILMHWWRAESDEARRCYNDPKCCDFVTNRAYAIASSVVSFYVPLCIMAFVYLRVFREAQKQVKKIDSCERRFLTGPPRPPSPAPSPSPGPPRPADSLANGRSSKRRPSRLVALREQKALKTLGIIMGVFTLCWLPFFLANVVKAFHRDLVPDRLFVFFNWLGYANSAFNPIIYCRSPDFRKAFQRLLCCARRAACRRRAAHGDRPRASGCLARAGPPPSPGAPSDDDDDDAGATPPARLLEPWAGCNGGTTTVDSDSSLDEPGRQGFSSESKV
guinea pig Serotonin, 5-Hydroxytryptamine Receptor 4 (5HT4), HTR4 (gene 100135548), sequence (O70528 whole entry, looked up): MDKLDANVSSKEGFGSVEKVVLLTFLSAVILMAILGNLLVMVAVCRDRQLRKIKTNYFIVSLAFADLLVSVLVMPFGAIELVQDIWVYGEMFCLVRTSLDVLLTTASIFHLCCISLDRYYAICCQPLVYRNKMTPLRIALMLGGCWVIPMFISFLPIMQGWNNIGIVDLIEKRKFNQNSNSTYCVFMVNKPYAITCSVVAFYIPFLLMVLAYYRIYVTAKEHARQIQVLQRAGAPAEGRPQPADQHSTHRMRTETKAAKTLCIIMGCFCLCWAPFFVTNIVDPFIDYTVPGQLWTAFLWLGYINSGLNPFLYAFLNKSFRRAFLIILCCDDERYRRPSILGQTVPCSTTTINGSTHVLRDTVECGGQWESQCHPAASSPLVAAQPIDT
mouse Cholecystokinin, CCK2 Receptor (CCKB), Cckbr (gene 12426), sequence (P56481 whole entry, looked up): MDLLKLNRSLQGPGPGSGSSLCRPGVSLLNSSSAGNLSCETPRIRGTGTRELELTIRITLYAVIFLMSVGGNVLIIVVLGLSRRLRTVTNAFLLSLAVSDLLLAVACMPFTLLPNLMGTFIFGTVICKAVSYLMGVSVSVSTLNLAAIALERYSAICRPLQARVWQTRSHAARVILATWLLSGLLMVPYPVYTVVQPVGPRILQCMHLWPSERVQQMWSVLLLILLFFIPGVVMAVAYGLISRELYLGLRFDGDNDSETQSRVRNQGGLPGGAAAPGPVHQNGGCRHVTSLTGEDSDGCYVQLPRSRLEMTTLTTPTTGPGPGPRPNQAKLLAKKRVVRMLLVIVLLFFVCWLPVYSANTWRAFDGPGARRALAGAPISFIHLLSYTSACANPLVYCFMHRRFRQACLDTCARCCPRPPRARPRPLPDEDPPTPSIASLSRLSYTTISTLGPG

O=c1[nH]cnc2c1ncn2[C@H]1CC[C@@H](CO)O1
outcome [1]: inactive

O=C(O)c1cccc(C[C@@H]2COc3ccc(OCc4nc5cc(F)ccc5s4)cc3[C@@H]2O)c1
outcome [2]: inactive

CCCCOC(=O)c1ccccc1
outcome [2]: inactive

CCCOc1ccc(S(=O)(=O)N2CCN(CC)CC2)cc1-c1nc2c(CC)n(Cc3ccccn3)nc2c(=O)[nH]1
AC50 [3]: 0.402 µM (active)

CCCCCCCCCC
outcome [4]: inactive
outcome [5]: inactive
outcome [6]: inactive
outcome [7]: inactive
outcome [2]: inactive
outcome [8]: inactive

C[C@@H](Oc1ccc(CNC(=O)c2cccnc2Oc2ccc3c(c2)OCO3)c(F)c1)C(=O)O
outcome [2]: inactive

CCCCCCCCCCCCCCO
outcome [5]: inactive

CCCCCCCC/C=C\CCCCCCCC(=O)OC[C@@H](O)[C@H]1OC[C@H](O)[C@H]1O
outcome [5]: inactive

COc1cc(C(C)C)c2c(c1)S(=O)(=O)N(COc1cc(=O)n3cccc(OCCN4CCCCC4)c3n1)C2=O
AC50 [3]: 3.1 µM (active)
outcome [5]: inactive
AC50 [2]: 1.38 µM (active)
outcome [9]: inactive
AC50 [8]: 3.17 µM (active)

CCc1ccc(O)c(C(C)(C)C)c1
outcome [3]: inactive
outcome [9]: inactive

OCCOCCOCCO
outcome [10]: inactive

O=S(=O)(O)c1ccc(N=Nc2c(O)ccc3cc(S(=O)(=O)O)ccc23)cc1
outcome [3]: inactive
AC50 [2]: 35.6 µM (active)

c1ccc2cc3ccccc3cc2c1
outcome [5]: inactive

CCCCCCCCCCCCCCCCOS(=O)(=O)O
AC50 [5]: 4.11 µM (active)
AC50 [8]: 12.5 µM (active)

O=C(O)[C@H](O)[C@@H](O)C(=O)O
outcome [5]: inactive

Cc1ccc(S(=O)(=O)NC(=O)NN2CCCCCC2)cc1
outcome [2]: inactive

CC(C)C(=O)Nc1ccc([N+](=O)[O-])c(C(F)(F)F)c1
outcome [4]: inactive
AC50 [2]: 6.71 µM (active)

CCCCCCCC1CCC(=O)O1 (configuration not stated)
outcome [9]: inactive
outcome [10]: inactive

CCn1nc(C)c2c1C(=O)NCC(c1ccc(O)cc1)=N2
outcome [4]: inactive
outcome [5]: inactive
outcome [1]: inactive
outcome [9]: inactive
outcome [10]: inactive

NC(=O)NN=Cc1ccc([N+](=O)[O-])o1
outcome [10]: inactive

C=CCc1cc(S(=O)(=O)c2ccc(O)c(CC=C)c2)ccc1O
AC50 [4]: 7.68 µM (active)
AC50 [5]: 4.83 µM (active)
AC50 [2]: 10 µM (active)
outcome [8]: inactive

Cc1nccn1-c1ccc(Sc2cccc(C3(C(N)=O)CCOCC3)c2)cc1
outcome [2]: inactive

CCN(CC)C(=S)SSC(=S)N(CC)CC
outcome [5]: inactive
AC50 [2]: 19 µM (active)
outcome [8]: inactive

CNC(C)=O
outcome [6]: inactive

COCc1nnc(-c2ccc[n+]([O-])c2)n1-c1c(Cl)c(Cl)cc2[nH]c(=O)c(=O)[nH]c12
outcome [4]: inactive

c1ccc(C(O[C@@H]2CCCN(CCc3ccc4c(c3)OCO4)C2)c2ccccc2)cc1
AC50 [4]: 5.08 µM (active)
AC50 [5]: 5.65 µM (active)
outcome [6]: inactive
AC50 [2]: 3.4 µM (active)
AC50 [1]: 5.63 µM (active)
AC50 [9]: 11.3 µM (active)
AC50 [8]: 17 µM (active)

C=CN1CCCC1=O
outcome [5]: inactive

Cc1ncc([C@@H](CCCCCCc2ccc3c(n2)NCCC3)CC(=O)O)cn1
outcome [1]: inactive
